The list is not random: actives were taken first. Their share in the collection is about 19%.
HT1080 IDH1KD tx: HT-1080 IDH1 knockdown cell toxicity (counter line); HT-1080 IDH1 knockdown viability, ATP luminescence, 48 h; Potency, µM (titrated, usually from 46.1 µM), for inactives: at the top dose activity, negative = toxicity, actives largely listed as cytotoxic; actives 2% (n = 360,000); AID 686971;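 further: potency means the concentration at half of the fitted maximal effect; 0% = DMSO wells and -100% = cell-free medium wells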
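Knockdown cells (IDH1KD HT-1080) received compounds 2 h after plating at 750 cells/well and were kept 48 h at 37 °C in 5% FBS RPMI. A CellTiter-Glo luminescence read gave % activity for curve fitting.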
DT40 TDP1 no CPT: qHTS for Inhibitors of human tyrosyl-DNA phosphodiesterase 1 (TDP1): qHTS in cells in absence of CPT. DT40 Tdp1-/- hTDP1 cells, no CPT, ATP luminescence, 48 h. Potency, µM (highest dose often 46.2 µM), inactives show top-dose activity change, negative = growth inhibition, hits mostly inhibitors. actives 15% (n = 420,000); further: potency means the concentration at half of the fitted maximal effect; nearly all actives have a fitted effect of over 55% in size
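Stably hTDP1-transfected Tdp1-null chicken DT40 cells were treated with library compounds minus camptothecin and grown for at least 48 hr at 37 °C, after which cellular ATP was quantified by luminescence.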
HT1080NT lethal: kills 2HG-producing HT-1080-NT fibrosarcoma cells; actives 1.6% (n = 360,000); Potency, µM (highest dose often 46.1 µM), for the others: at the top dose activity, negative = less viability, hits mostly cytotoxic; AID 686970; HT-1080-NT fibrosarcoma viability, CellTiter-Glo ATP luminescence, 48 h;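 further: NT is the 2HG producing partner of a matched IDH1 knockdown line; potency means the concentration at half of the fitted maximal effect; 0% = DMSO-treated cells and -100% = media-only wells without cells; nearly all actives have a fitted effect of over 55% in size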
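Viability of the 2HG-overproducing fibrosarcoma line after 48 hours of compound exposure at 37 degrees C was determined by luminescence with CellTiter-Glo, and concentration-effect curves were then fitted and categorized.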
IL-1B inflam inh: inflammasome signaling inhibition, IL-1 beta readout | actives 4.7% (n = 360,000) | activity change, % at 57.5 µM | THP-1 LPS/ATP IL-1B secretion, AlphaLISA, 16 h; hits give low values | AID 743279; in the data active means activity change below about -50%; inconclusive means mostly about -30% to -49%
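THP-1 cells pretreated 1 hr with compounds (up to 57.5 uM final), then stimulated with LPS (250 ng/mL final) plus ATP (1.25 mM final); secreted IL-1B measured by AlphaLISA after 16 hr, decreased signal indicating inhibition.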
TDP1 cell CPT: growth inhibition of DT40 Tdp1-/-;hTDP1 cells with camptothecin (screen for TDP1 inhibitors) | chicken DT40 Tdp1-/-;hTDP1 cells + 20 nM CPT, ATP luminescence, 48 h | Potency, µM (highest dose often 46.2 µM), for the others: at the top dose activity change, negative = growth inhibition, most hits filed as inhibitors | actives 12% (n = 420,000) | AID 686979; further: potency means the concentration at half of the fitted maximal effect; nearly all actives have a fitted effect of over 55% in size
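Chicken DT40 Tdp1-/- cells complemented with human TDP1, 400 cells/well, exposed to compounds plus 20 nM camptothecin for at least 48 h at 37 C; viability read as ATP content by CellTiter-Glo luminescence.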
Starred values were filed as active, the others as inactive; ? = inconclusive; · = no result given; [ ] = remark or other dose. Unless noted, the call rests on the fitted dose curve; in most records, active means well fitted curve in the direction sought with a large enough effect; inconclusive means small, poorly fitted or top-dose-only effect, or another doubt; inactive means no such curve, though single readings can be large; an effect the other way counts as inactive or inconclusive. Unless noted, on the % scale 0 is the no-effect control and ±100 the full control effect.

SMILES	HT1080 IDH1KD tx	DT40 TDP1 no CPT	HT1080NT lethal	IL-1B inflam inh	TDP1 cell CPT
CCCCCCCOc1ccc(OC(=O)c2ccncc2)cc1	6%	10µM*	0%	8	9.2µM*
COc1ccc(NC(=O)c2cccc([N+](=O)[O-])c2)cc1	14%	-1%	13%	-17	5%
O=C(O)c1ccc(-c2ccccc2Cl)o1	-6%	-17%	-10%	-6	-12%
C[n+]1ccc(C(c2c[nH]c3ccccc23)c2cc[n+](C)c3ccccc23)c2ccccc21	·	0.56µM*	·	·	0.56µM*
CC(C)COc1ccc(C(=O)Nc2ncn[nH]2)cc1	-13%	-2%	-15%	0	10%
COc1ccc(C2=C(O)C(C)N(c3ccccc3)C2=N)cc1OC (configuration not stated)	6%[9.24 µM]	-15%	-22%	45	1%
CCCCNC(=O)C[C@@H]1C[C@@]2(C(=O)OC)CCCCC=C2N(Cc2cccc3ccccc23)C1=O	?	?	?	-22	?
COCCCn1c(C)cc(C(=O)COC(=O)CCc2nc3ccccc3c(=O)[nH]2)c1C	-2%	3%	10%	-76*	19%
CCNc1nc(NC(C)C)nc(SCCOc2ccc(C)cc2)n1	?	23µM*	?	-22	16µM*
C=CCc1c(C)nc(C)nc1N/N=C/c1ccccc1O	-23%	23µM*	6%	12	26µM*
Cc1ccc(Cc2c(C3CCCCC3)nc3ccc(C)cn23)cc1	?	18µM*	?	-52*	18µM*
CCOc1ccc(NC(=O)c2c(NCc3cccnc3)sc3c2CCC(C)C3)cc1 (configuration not stated)	·	15µM*	·	·	15µM*
C=CCNc1nc(Nc2cc(Cl)ccc2OC)nc(OC)n1	13%	-21%	24%	6	1%
Cc1ccc2[nH]c(=O)c(CNS(=O)(=O)c3ccccc3)c(-c3ccccc3)c2c1	-20%	18µM*	-8%	-10	?
CCOC(=O)N1CCN(C2=C(NS(=O)(=O)c3ccc(Br)cc3)C(=O)c3ccccc3C2=O)CC1	?	16µM*	-28%	13	12µM*
CCOC(=O)N(O)c1ccc(C=Cc2ccccc2)cc1	0%	15µM*	3%	?	12µM*
COc1ccc(-c2cc3nc(C)cc(N4CC(C)CC(C)C4)n3n2)cc1 (configuration not stated)	-2%[9.24 µM]	18µM*	16%	-12	?
Cc1cc(Br)cc(C)c1OCCCCN(C)C	?	?	?	-21	29µM*
CC(C)OC(=O)c1c(-c2ccccc2)c(-c2ccccc2)nn(C)c1=O	·	21µM*	·	·	?
CC(=O)c1ccc(NS(=O)(=O)c2cccc(S(=O)(=O)c3ccc(Cl)cc3)c2)cc1	·	-21%	·	·	-11%
CCN(CC)c1ccc(S(=O)(=O)N2CCOCC2)cc1NC(=O)C1CC1	6%	-13%	14%	0	-3%
CC(C)c1ccc(CC(=O)N2CCC2(C)C(=O)Nc2ccccc2)cc1 (configuration not stated)	-19%	?	-7%	2	?
O=C(Cn1c(-c2cccs2)cc2ccccc21)N1CCN(c2ccc(Cl)cc2)CC1	·	?	·	·	-21%
CN(C)CCNc1ncnc2c1ncn2[C@H]1CN(CCc2ccccc2)C[C@@H](CO)O1	16%	-18%	30%	21	-5%
COc1ccc(C(C(=O)NC2CCCC2)N(CC2CCCO2)C(=O)Cc2cccs2)cc1OC (configuration not stated)	1%	8%	-8%	3	5%
SMILES	HT1080 IDH1KD tx	DT40 TDP1 no CPT	HT1080NT lethal	IL-1B inflam inh	TDP1 cell CPT
Cc1cnc(CNC(=O)c2csc([C@@H]3C[C@H](O)[C@@H](CO)O3)n2)cn1	?	-17%	7%	-10	1%
O=S(=O)(Nc1ccc2c(c1)nc1n2CCN(Cc2ccccc2)C1)c1ccc(Cl)cc1	-27%	15µM*	-24%	-55*	18µM*
COC(=O)Cc1cc(OC)c(OC)cc1S(=O)(=O)N(C)C	8%	7%	10%	-11	3%
COc1cccc(/C=C2\C(=O)N(c3cccc(C)c3)C(=O)c3ccccc32)c1	9%	?	3%	?	26µM*
CCCc1[nH]n(-c2nc3ccccc3s2)c(=O)c1C=NCCCOC	4%	0%	12%	?	-12%
COC(=O)c1ccc(N2CCN(C(=O)C3CC3)CC2)c([N+](=O)[O-])c1	2%	0%	2%	21	21%
CCc1c(C)nc2c(-c3ccccc3)c(C)[nH]n2c1=O	-16%	-24%	-16%	3	-28%
COc1ccc(/C=C/c2cc(C(F)(F)F)[nH]c(=O)n2)cc1OC	-28%	-21%	-6%	-96*	-6%
COc1ccccc1OCCCCN1CCCCC1	2%	7%	1%	18	-2%
COCCCNC(=O)CSc1nc2c(sc3ccccc32)c(=O)n1CCCC(=O)NCCOC	·	-19%	·	·	-2%
CCN1C(=O)CC(N2CCN(c3ccc(C(=O)c4ccccc4)cc3)CC2)C1=O (configuration not stated)	-1%	23µM*	-2%	-28	?
CCn1c(SCC(=O)NC(=O)Nc2ccc3c(c2)OCCO3)nnc1-c1cccs1	15%	?	15%	12	-27%
CCN(CC)c1ccc(NS(=O)(=O)c2ccc(-c3cnc(C4CC4)o3)cc2)c(C)c1	·	16µM*	·	·	12µM*
CCOc1ccc(NC(=S)N2CCCN(Cc3cc(C)ccc3C)C2)cc1	4%	?	0%	-22	?
CCCNc1c(NS(=O)(=O)c2c(F)c(F)c(F)c(F)c2F)c(=O)oc2ccccc12	?	14%	?	0	-7%
